Source: PubChem BioAssay
697 NFkB inh: inhibitors of PMA/ionomycin-induced NF-kB reporter, 697 cells, primary screen, B-cell NF-kB inhibitor project, cell-based, luminescence, uHTS; 697 B-cell NF-kB luciferase reporter, 16 h; hit rate 0.33% among 330,000; inhibition, % at 4 µM; in the data active means inhibition above about 35%
ANO1 activ: TMEM16A chloride channel activators or potentiators, primary screen, cell-based, HTS. HEK293 TMEM16A/YFP-H148Q/I152L, iodide quench fluorescence; active compounds read low. Anoctamin-1 (Mus musculus), Q8BHY3. hit rate 0.3% among 340,000. B-score at 10 µM;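 active means fluorescence-ratio B-score plate-corrected deviation score at least 3 library SD below zero, with starting fluorescence score within 5 deviations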;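 further: channel opened by trigger with iodide after compound preincubation; score built on the fluorescence ratio of max minus min over baseline; more negative score means more quench and so TMEM16A activation or potentiation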
Jurkat NFkB inh: inhibitors of induced NF-kB luciferase reporter, primary screen, TCR NF-kB activation inhibitor project, cell-based, luminescence, uHTS; AID 435003, 2010; hit rate 0.53% among 330,000; inhibition, % at 4 µM; Jurkat, PMA/ionomycin-induced NF-kB luciferase reporter; in the data active means inhibition above about 50%
TMEM16A inh: TMEM16A chloride channel inhibitors, primary screen, cell-based, HTS | Anoctamin-1 (Mus musculus), Q8BHY3 | HEK293 TMEM16A/YFP iodide influx fluorescence, ionomycin | normalized B-score (activity score, 25-100; higher = stronger inhibition) at 10 µM | hit rate 1.2% among 310,000;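 active means ratio plate-corrected score three or more library SD toward inhibition, starting fluorescence score within five deviations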;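 further: score derived from kinetic fluorescence span divided by baseline fluorescence per well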
KLF5 inh: KLF5 expression inhibitors, primary screen, DLD-1 cells, luminescence. DLD-1 KLF5 promoter-luciferase reporter. inhibition, % at 5 µM. hit rate 0.23% among 290,000;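 active means inhibition above a per-plate limit of that plate's mean compound inhibition plus 3 SD, cut at about 60% in these data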;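 further: 0% = DMSO wells and 100% = LY294002 at 200 µM; higher means less KLF5 promoter-driven luciferase light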
aSyn UTR inh: MLPCN primary screen, SNCA 5' untranslated region; alpha-synuclein 5'UTR reporter, inhibitor activity; inhibition, % (tested at 7.5 µM); AID 1813, 2009; hit rate 0.82% among 300,000; in the data active means inhibition above about 60%;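 further: H4 neuroglioblastoma cells stably carrying SNCA 5'UTR luciferase fusion; 0% = DMSO wells and 100% = positive control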
697 NFkB conf: PMA/ionomycin-induced NF-kB reporter inhibitors, 697 retest, confirmation, B-cell NF-kB inhibitor project, cell-based, luminescence, single concentration; shares compounds with 697 NFkB inh; 697 B-cell NF-kB luciferase, 16 h; inhibition, % at 4 µM; hit rate 35% among 2,000; in the data active means inhibition mostly above about 28%, no sharp cut-off; inactive means mostly below about 22%
* marks the source's active call; other numbers are inactive results; i = inactive; . = no result given. Compounds with a hit are over-represented: about 2.5% of the library has one in this group of screens.

SMILES | 697 NFkB inh | ANO1 activ | Jurkat NFkB inh | TMEM16A inh | KLF5 inh | aSyn UTR inh | 697 NFkB conf
CCC1Sc2ccccc2N(CC(=O)NC2CC2)C1=O (configuration not stated) | 22.7 | i | 1.3 | i | -37.3 | 6.0 | .
NC(=O)C(=CNc1nc(-c2ccc(Cl)c(Cl)c2)cs1)C(N)=O | . | . | . | . | -20.4 | . | .
COCCCNc1nc2cc(OC)c(OC)cc2c2nc(-c3ccccc3)nn12 | 37.2* | i | -7.3 | i | -7.5 | -4.3 | 13.9
COCCn1c(C)cc(C(=O)CSc2ccc(NC(C)=O)cc2)c1C | -37.5 | i | -28.8 | i | -55.0 | -50.3 | .
O=C(NC(Cc1c[nH]c2ccccc12)C(=O)Nc1ccc(OC(F)(F)F)cc1)c1cccs1 (configuration not stated) | i | i | -64.7 | i | 18.4 | 10.1 | 8.4
Cc1cccc(NC(=O)c2ccc(OCc3c(C)noc3C)cc2)n1 | 4.9 | i | 9.9 | . | . | . | .
COc1ccc(-n2ncc3c2CC(C)(C)CC3NC(=O)c2ccoc2C)cc1 (configuration not stated) | 7.9 | i | 10.7 | i | -41.0 | 0.8 | .
COc1ccc(/C=C2/SC(=S)N(CCC(=O)O)C2=O)cc1 | 74.3* | i | 45.3 | i | 26.1 | 97.5* | 75.2*
COc1ccc2cc3cc(C(=O)Nc4cc(OC)c(OC)c(OC)c4)oc3nc2c1 | 36.9* | i | 37.6 | i | -23.0 | -1.5 | 0.2
O=C(Nc1ccc(/C=C/c2nc3ccccc3o2)cc1)c1cccc(C(F)(F)F)c1 | -326.8 | i | -2.1 | i | -2.0 | -57.5 | -214.7
Fc1ccccc1COc1ccc(-c2nnn(Cc3ccccc3F)n2)cc1 | 28.5 | i | 14.9 | i | -5.2 | -1.9 | .
O=C(NC(Cc1c[nH]c2ccccc12)C(=O)Nc1ccc(F)c([N+](=O)[O-])c1)c1cccs1 (configuration not stated) | i | i | -44.2 | i | 37.4 | 0.0 | -265.0
Cc1ccc(NC(=O)CSCC(=O)OC(C)C(=O)Nc2ccccc2C)cc1 (configuration not stated) | 11.8 | i | 5.2 | . | . | . | .
O=C(O)/C(=C\c1ccc(Br)cc1)NC(=O)c1cccs1 | 4.8 | i | 13.8 | i | -8.4 | 6.1 | .
O=C(Nc1ccc(S(=O)(=O)N2CCOCC2)cc1)C1CC1 | -1.9 | i | 17.1 | i | -9.5 | 9.1 | .
COc1ccc(-n2c(-c3ccc(Cl)cc3)c[n+]3c2CCc2ccccc2-3)cc1 | 56.2* | i | 21.4 | i | -0.4 | -15.3 | 91.6*
CCOc1cccc(C2CC(=O)Nc3cc(OC)c(OC)cc32)c1 (configuration not stated) | 4.9 | i | 7.7 | i | -33.6 | 24.4 | .
Cc1cc(C(=O)CCl)c(C)n1-c1cccc([N+](=O)[O-])c1 | 39.8* | i | 3.5 | i | -22.5 | . | 9.2
CCN=C(NCC)SC1CC(=O)N(c2ccc(OC)cc2)C1=O (configuration not stated) | 0.7 | i | 3.8 | i | -22.6 | 22.0 | .
CCN1CCN(Cc2ccc(NC(=O)c3cc(NC(=O)N4CCNC4=O)cc(OC)c3)cc2C(F)(F)F)CC1 | 12.6 | i | 11.1 | i | . | -17.9 | .
CCCc1cc(=O)[nH]c(SCC(=O)Nc2cccc(S(=O)(=O)N3CCCCC3)c2)n1 | -3.5 | i | -12.1 | . | . | . | .
O=C(Nc1ccc(NC(=O)c2cccc([N+](=O)[O-])c2)cc1)c1cccc([N+](=O)[O-])c1 | -17.3 | i | -20.1 | i | -24.3 | -55.7 | .
CCc1ccc(/C=C2/SC(=S)N(CCC(=O)Nc3cccc(C(=O)O)c3)C2=O)cc1 | 49.7* | i | -8.7 | i | -28.6 | 0.4 | 58.9*
COc1ccccc1C(=O)Nc1ccc(S(=O)(=O)Nc2cnc3ccccc3n2)cc1 | -7.1 | i | 6.1 | i | 0.1 | 8.5 | .
CC12CCC(C(NC(=S)NN)C1=O)C2(C)C (configuration not stated) | . | i | . | . | . | . | .
CCc1ccccc1-n1ncc(C(=O)Nc2ccccc2OC)c1C | 10.0 | i | 4.3 | i | -21.6 | -8.1 | .
